{
  "source": "PubChem BioAssay (NCI)",
  "note": "About 79,000 compounds went through this panel and 15% of them were active in at least one assay; those are over-represented in the sample as a whole. Unmarked numbers belong to inactive results. No stated cut-off is given here; in the data, active means growth inhibition above about 70%; inactive means the rest.",
  "data": [
    {"test": "NCI Yeast Anticancer Drug Screen. Data for the mec2-1 strain (AID 157)", "settings": "S. cerevisiae mec2-1 strain, at 50.0 µM, stronger effect = higher value", "summary_of_the_method": "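Mutant yeast (mec2-1) grown with compound; growth inhibition relative to vehicle control reported.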", "units": {"growth inhibition": "%"}, "values": [
      {"smiles": "O=C(NSNc1ccccc1)c1ccccc1", "growth inhibition": -3},
      {"smiles": "COC(=O)Cc1ccc2c(c1)Sc1ccc(CC(=O)OC)cc1N2C", "growth inhibition": -43.8},
      {"smiles": "O=C(NCCCl)NCc1cccc2c1CCCC2", "growth inhibition": 9.75},
      {"smiles": "NCCNC(=O)c1ccccc1", "growth inhibition": 1.8},
      {"smiles": "NC(CCC(=O)NC1(C(=O)O)C2CC3CC(C2)CC1C3)C(=O)O", "note": "(centres undefined)", "growth inhibition": -0.1},
      {"smiles": "O=C(CC(O)(C(F)(F)Cl)C(F)(F)Cl)c1cccc([N+](=O)[O-])c1", "growth inhibition": 62},
      {"smiles": "CC(=O)Nc1ccc(/C=N/NC(N)=O)cc1", "growth inhibition": 11.6},
      {"smiles": "CC1(C)OC2OC(C(O)COC(=O)c3ccccc3)C(Cl)C2O1", "note": "(centres undefined)", "growth inhibition": 8.35},
      {"smiles": "Cc1ccc(C2[C@H]3C(=O)N(c4ccc(Cc5ccc(N6C(=O)[C@@H]7ON(c8ccccc8)C(c8ccc(C)cc8)[C@@H]7C6=O)cc5)cc4)C(=O)[C@H]3ON2c2ccccc2)cc1", "note": "(some centres undefined)", "growth inhibition": -17.9},
      {"smiles": "CN(C)CCOc1cccc(OCCN(C)C)n1", "growth inhibition": -3.25},
      {"smiles": "Cc1ccc(-c2cc(-c3ccco3)nc(N)n2)o1", "growth inhibition": -9.1},
      {"smiles": "N#CCCOCC(COCCC#N)(COCCC#N)COCCC#N", "growth inhibition": -24.4},
      {"smiles": "CCC(CC)c1ccc2ccccc2c1", "growth inhibition": 1},
      {"smiles": "COC1C=CC2OC(c3ccccc3)OCC2O1", "note": "(centres undefined)", "growth inhibition": 9.1},
      {"smiles": "Clc1ccc(N=Nc2ccccc2)cc1", "growth inhibition": 12.3},
      {"smiles": "COc1ccc(/C=C2\\N=C(c3ccccc3)N(Nc3nnc(NN4C(=O)/C(=C/c5ccc(OC)cc5)N=C4c4ccccc4)c4ccccc34)C2=O)cc1", "growth inhibition": -10.3},
      {"smiles": "Cc1ccc(S(=O)(=O)N2CCCCC2)cc1", "growth inhibition": -3.35},
      {"smiles": "CC(=O)Oc1ccc(OC(C)=O)c2cc3ccccc3cc12", "growth inhibition": -29.1},
      {"smiles": "Cc1ccc(N2C(=O)/C(=C/c3ccc(N(CCC#N)CCC#N)cc3C)N=C2c2cc([N+](=O)[O-])ccc2Cl)cc1", "growth inhibition": 14.5},
      {"smiles": "CC1=[N+]([O-])C2(CCCC2)N(O)C1(C)C", "growth inhibition": -0.7},
      {"smiles": "COC(=O)c1ccccc1C1CN=NC12Cc1cccc(C)c1C2=O", "note": "(centres undefined)", "growth inhibition": 20.2},
      {"smiles": "COC(=O)c1nc(N)nc(C(=O)OC)c1C(=O)c1c(C)[nH]c2ccccc12", "growth inhibition": -20},
      {"smiles": "COC1(c2ccccc2)N=C(c2ccc([N+](=O)[O-])cc2)OC1(C)C", "note": "(centres undefined)", "growth inhibition": 1.7},
      {"smiles": "NC(=O)c1ccc(Cl)cc1C(N)=O", "growth inhibition": 17.9},
      {"smiles": "CC1SC2(C(=O)Nc3ccccc32)N(c2ccc(Cl)cc2)C1=O", "note": "(centres undefined)", "growth inhibition": 10.3},
      {"smiles": "COC/N=C(\\NC#N)NCOC", "growth inhibition": -1},
      {"smiles": "Nc1cccc2c1C(=O)c1cccc(Nc3ccc4c(c3)C(=O)c3ccccc3C4=O)c1C2=O", "growth inhibition": -2.7},
      {"smiles": "CCc1cc(Cl)c(O)c(Cl)c1", "growth inhibition": 18.2},
      {"smiles": "CN(C)c1ccc(/C=c2\\[nH]c(=O)/c(=C\\c3ccc(N(C)C)cc3)[nH]c2=O)cc1", "growth inhibition": 4.6},
      {"smiles": "COc1cc(CCl)c(OC)cc1Cl", "growth inhibition": 0.9},
      {"smiles": "COC(=O)c1c(O)ccc(O)c1C(=O)OC", "growth inhibition": -18.4},
      {"smiles": "O=C(CC(=O)N1N=C(n2ccc3ccccc32)CC1c1ccccc1)Nc1ccccc1Cl", "note": "(centres undefined)", "growth inhibition": -13.8},
      {"smiles": "CCN(CC)CCCC(C)Nc1ccnc2ccc3nn(C)nc3c12", "note": "(centres undefined)", "growth inhibition": -4.6},
      {"smiles": "OCCN(CCO)c1nc(N(CCO)CCO)nc(N(CCO)CCO)n1", "growth inhibition": 16.4},
      {"smiles": "COC1=NCc2ccccc2-c2ccccc21", "growth inhibition": -21.2},
      {"smiles": "COC1CCCC2CC3=C(CCCC3)OC21", "note": "(centres undefined)", "growth inhibition": 3.5},
      {"smiles": "COc1ccc2cc1Oc1ccc(cc1)CC1=NCCc3cc(OC)c(OC)c(c31)Oc1cc3c(cc1OC)CCN(C)C3C2", "note": "(centres undefined)", "growth inhibition": -14.6},
      {"smiles": "COc1ccc(C=O)c(C(=O)O)c1OC", "growth inhibition": -52.9},
      {"smiles": "C=CC1(c2ccc3ccccc3c2)OCC(CC)(CC)CO1", "growth inhibition": 7.15}
    ]}
  ]
}
